Drawing on PubChem BioAssay (EPA / NIEHS), this text covers outcome and AC50 for nine compounds.

Read-out in assay [1]: Intercellular Adhesion Molecule 1 (ICAM1), ICAM1 (gene 3383)
Briefly: BSK_3C_ICAM1: BioMAP Diversity Plus: 3C Assay for Intercellular Adhesion Molecule 1 (ICAM1) Biomarker Activity (AID 2283003; active means hit-call score of the fitted dose curve at least 0.9, where 1 is the maximum; inactive means score below 0.9). As to conditions: primary human endothelial cells (HUVEC); actives raise or lower the signal. The essentials: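 Primary human umbilical vein endothelial cells in the BioMAP 3C system were exposed to chemicals for 24 h, then ICAM-1 was quantified by ELISA. Activity was fitted bidirectionally against the DMSO negative control baseline.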

A short description of assay [2]: BSK_3C_Proliferation: Cell Proliferation Assessment in the BioMAP Diversity Plus: 3C Assay (AID 2283006; active means hit-call score of the fitted dose curve at least 0.9, where 1 is the maximum; inactive means score below 0.9;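 on AC50: potency may reflect either rise or fall in cell number versus DMSO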). As to conditions: primary human endothelial cells (HUVEC). The essentials:
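Human umbilical vein endothelial cells were grown sub-confluent and exposed to chemical for 48 h, then fixed with 10% TCA and stained with 0.1% sulforhodamine B; absorbance at 560 nm gave relative cell number, fitted bidirectionally against DMSO baseline.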

Assay [3] concerns the target Nuclear receptor subfamily 1 group I member 2 (Homo sapiens) (UniProt O75469). Description: ATG_PXR_TRANS: Attagene TRANS-FACTORIAL HepG2 Assay for human Pregnane X Receptor (PXR) (AID 2283008). The essentials: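 HepG2 cells transiently transfected with GAL4-UAS reporter units and PXR-Gal4 chimera, exposed 24 h. Reporter mRNA quantified by RT-PCR, fluorescent labelling, HpaI digestion and capillary electrophoresis; gain of signal vs DMSO.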

For assay [4], the target named is human Retinoic Acid Receptor gamma (RARg), RARG (gene 5916) (UniProt P13631). Description: ATG_RARg_TRANS: Attagene TRANS-FACTORIAL HepG2 Assay for human Retinoic Acid Receptor gamma (RARg) (AID 2283009). In outline: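 HepG2 cells transiently transfected with multiplexed reporter units expressing chimeric RARg-GAL4 and GAL4-UAS-driven reporters; 24 h compound exposure. Reporter mRNA quantified by RT-PCR with fluorescent labelling and capillary electrophoresis; gain-of-signal fitted relative to DMSO baseline.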
Chain of human Retinoic Acid Receptor gamma (RARg), RARG (gene 5916) (P13631 whole entry, looked up, the tested form may be a part): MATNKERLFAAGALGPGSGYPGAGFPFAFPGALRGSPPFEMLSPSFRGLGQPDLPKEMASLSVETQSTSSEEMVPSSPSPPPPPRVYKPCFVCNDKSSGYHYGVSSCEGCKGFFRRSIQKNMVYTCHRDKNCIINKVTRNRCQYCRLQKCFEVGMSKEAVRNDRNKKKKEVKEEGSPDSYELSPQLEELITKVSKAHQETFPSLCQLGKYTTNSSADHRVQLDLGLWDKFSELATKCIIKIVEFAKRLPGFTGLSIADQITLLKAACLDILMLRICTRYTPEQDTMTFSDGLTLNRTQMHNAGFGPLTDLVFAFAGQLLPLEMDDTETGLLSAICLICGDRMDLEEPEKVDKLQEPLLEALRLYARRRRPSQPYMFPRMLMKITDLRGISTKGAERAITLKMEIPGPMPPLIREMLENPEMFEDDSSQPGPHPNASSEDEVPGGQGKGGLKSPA

The target in assay [5] is human RAR-related Orphan Receptor beta (RORb), RORB (gene 6096) (UniProt Q92753). Briefly: ATG_RORb_TRANS: Attagene TRANS-FACTORIAL HepG2 Assay for human RAR-related Orphan Receptor beta (RORb) (AID 2283010). The essentials: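 HepG2 cells were transiently transfected with multiplexed GAL4-UAS reporter units expressing chimeric nuclear receptor–GAL4 proteins, then dosed for 24 h. Reporter mRNA was quantified by RT-PCR with fluorescent labelling and capillary electrophoresis; gain of signal was fitted relative to DMSO.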
Chain of human RAR-related Orphan Receptor beta (RORb), RORB (gene 6096) (Q92753 whole entry, looked up, the tested form may be a part): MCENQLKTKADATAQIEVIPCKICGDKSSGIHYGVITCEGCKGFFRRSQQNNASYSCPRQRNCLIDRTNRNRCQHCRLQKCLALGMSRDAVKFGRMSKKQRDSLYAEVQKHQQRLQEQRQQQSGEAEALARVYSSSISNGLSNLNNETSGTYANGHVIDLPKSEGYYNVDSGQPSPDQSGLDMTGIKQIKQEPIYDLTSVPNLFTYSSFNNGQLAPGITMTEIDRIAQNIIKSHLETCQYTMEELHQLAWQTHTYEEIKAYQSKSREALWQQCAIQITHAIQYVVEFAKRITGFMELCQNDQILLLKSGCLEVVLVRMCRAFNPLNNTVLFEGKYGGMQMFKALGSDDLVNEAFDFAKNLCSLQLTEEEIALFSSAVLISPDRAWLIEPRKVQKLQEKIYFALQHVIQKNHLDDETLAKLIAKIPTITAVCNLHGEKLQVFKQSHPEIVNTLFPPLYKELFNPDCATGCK

Assay [6] deals with human RAR-related Orphan Receptor gamma (RORg), RORC (gene 6097) (UniProt P51449). Description: ATG_RORg_TRANS: Attagene TRANS-FACTORIAL HepG2 Assay for human RAR-related Orphan Receptor gamma (RORg) (AID 2283011). The essentials:
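Reporter transcripts from a transfected RORg-GAL4 chimera in HepG2 cells were quantified 24 h after dosing by RT-PCR, 6-FAM labelling, HpaI digestion and capillary electrophoresis; increases over DMSO baseline were fitted.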

Assay [7] has as its target human Thyroid Receptor alpha (THRa1), THRA (gene 7067) (UniProt P10827). Briefly: ATG_THRa1_TRANS: Attagene TRANS-FACTORIAL HepG2 Assay for human Thyroid Receptor alpha (THRa1) (AID 2283014). In outline: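 Transcripts from GAL4-UAS-driven reporters, measured after 24 h compound exposure by RT-PCR plus capillary electrophoresis of 6-FAM-labeled fragments, were fitted for gain of signal relative to DMSO. Cells: transiently transfected HepG2 expressing NR-Gal4 chimeras.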

Read-out in assay [8]: E-selectin (Homo sapiens) (UniProt P16581)
Briefly: BSK_3C_Eselectin: BioMAP Diversity Plus: 3C Assay for Eselectin Biomarker Activity (AID 2283015; active means hit-call score of the fitted dose curve at least 0.9, where 1 is the maximum; inactive means score below 0.9;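 on outcome: cell surface E-selectin protein quantified by ELISA 24 h after dosing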). As to conditions: primary human endothelial cells (HUVEC); actives raise or lower the signal. In outline: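 E-selectin ELISA readout, fitted bidirectionally relative to DMSO, taken 24 h post-dosing in HUVEC cultures of the 3C system. Overt cytotoxicity tracked with sulforhodamine B staining of parallel wells.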

Read-out in assay [9]: Interleukin-1 alpha (IL1a), IL1A (gene 3552)
Description: BSK_BE3C_IL1a: BioMAP Diversity Plus: BE3C Assay for Interleukin-1 alpha (IL1a) Biomarker Activity (AID 2283016; active means hit-call score of the fitted dose curve at least 0.9, where 1 is the maximum; inactive means score below 0.9). As to conditions: primary human bronchial epithelial cells; actives raise or lower the signal. In outline:
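Human primary bronchial epithelial cells (BE3C system) were dosed with compound and IL-1a measured by ELISA 24 h later. Activity was fitted bidirectionally against DMSO baseline; cytotoxicity was tracked in parallel cultures by SRB total-protein staining.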

Read-out in assay [10]: Monocyte Chemoattractant Protein-1 (MCP1), CCL2 (gene 6347)
Briefly: BSK_4H_MCP1: BioMAP Diversity Plus: 4H Assay for Monocyte Chemoattractant Protein-1 (MCP1) Biomarker Activity (AID 2283018; active means hit-call score of the fitted dose curve at least 0.9, where 1 is the maximum; inactive means score below 0.9). The note with it: primary human endothelial cells (HUVEC); actives raise or lower the signal. The essentials: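 Human umbilical vein endothelial cells (4H system) dosed with chemical; MCP-1 measured by ELISA 24 h after dosing. Bidirectional curve fitting against DMSO negative control as baseline; parallel SRB total-protein staining tracks overt cytotoxicity.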

Read-out in assay [11]: Human Leukocyte Antigen - DR isotype (HLADR), HLA-DRA (gene 3122)
Briefly: BSK_3C_HLADR: BioMAP Diversity Plus: 3C Assay for Human Leukocyte Antigen - DR isotype (HLADR) Biomarker Activity (AID 2283019; active means hit-call score of the fitted dose curve at least 0.9, where 1 is the maximum; inactive means score below 0.9;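 on outcome: ELISA of cell-surface HLA-DR on HUVEC 24 h after dosing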). The note with it: primary human endothelial cells (HUVEC); actives raise or lower the signal. The essentials: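 Bidirectional fitting against DMSO was applied to the HLA-DR ELISA signal from human umbilical vein endothelial cells, 24 h post-dose. Cytotoxicity came from parallel SRB total-protein staining; 3C proliferation was counted by SRB at 48 h.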

Read-out in assay [12]: Monokine induced gamma interferon (MIG), CXCL9 (gene 4283)
Description: BSK_3C_MIG: BioMAP Diversity Plus: 3C Assay for Monokine induced gamma interferon (MIG) Biomarker Activity (AID 2283021; active means hit-call score of the fitted dose curve at least 0.9, where 1 is the maximum; inactive means score below 0.9;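 on AC50: MIG protein level measured by immunoassay in the treated endothelial cultures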). The note with it: primary human endothelial cells (HUVEC); actives raise or lower the signal. The essentials:
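Primary human umbilical vein endothelial cells in the 3C system were exposed to chemical for 24 h, after which MIG was quantified by ELISA. Activity was fitted bidirectionally against DMSO as negative control and baseline.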

The target in assay [13] is human Vitamin D Receptor (VDR), VDR (gene 7421) (UniProt P11473). Description: ATG_VDR_TRANS: Attagene TRANS-FACTORIAL HepG2 Assay for human Vitamin D Receptor (VDR) (AID 2283022). The essentials: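 Transactivation by an exogenous VDR-Gal4 chimera in transiently transfected HepG2 cells was measured as reporter transcript level 24 hours after chemical treatment. RT-PCR products were analysed by capillary electrophoresis and fitted in the positive direction relative to DMSO.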
Chain of human Vitamin D Receptor (VDR), VDR (gene 7421) (P11473 whole entry, looked up, the tested form may be a part): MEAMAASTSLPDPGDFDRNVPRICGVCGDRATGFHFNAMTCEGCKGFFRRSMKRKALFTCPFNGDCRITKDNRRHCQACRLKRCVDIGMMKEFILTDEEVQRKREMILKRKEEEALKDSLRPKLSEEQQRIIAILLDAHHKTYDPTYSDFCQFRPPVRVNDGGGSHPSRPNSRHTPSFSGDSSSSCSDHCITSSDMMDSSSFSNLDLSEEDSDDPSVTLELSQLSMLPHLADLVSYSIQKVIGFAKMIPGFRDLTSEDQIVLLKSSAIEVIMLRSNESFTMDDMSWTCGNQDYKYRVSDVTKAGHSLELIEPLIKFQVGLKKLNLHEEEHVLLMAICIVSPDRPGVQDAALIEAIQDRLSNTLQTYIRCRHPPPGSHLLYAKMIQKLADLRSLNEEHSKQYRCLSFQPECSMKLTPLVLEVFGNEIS

Assay [14] deals with human Retinoic Acid Receptor beta (RARb), RARB (gene 5915) (UniProt P10826). Description: ATG_RARb_TRANS: Attagene TRANS-FACTORIAL HepG2 Assay for human Retinoic Acid Receptor beta (AID 2283004). In outline: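 Induction of reporter mRNA from a chimeric RARb-Gal4 construct was measured by RT-PCR, FAM labelling, HpaI digestion and capillary electrophoresis. Measurements followed 24 h compound treatment of transiently transfected human HepG2 liver cells, with DMSO as baseline.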
Chain of human Retinoic Acid Receptor beta (RARb), RARB (gene 5915) (P10826 whole entry, looked up, the tested form may be a part): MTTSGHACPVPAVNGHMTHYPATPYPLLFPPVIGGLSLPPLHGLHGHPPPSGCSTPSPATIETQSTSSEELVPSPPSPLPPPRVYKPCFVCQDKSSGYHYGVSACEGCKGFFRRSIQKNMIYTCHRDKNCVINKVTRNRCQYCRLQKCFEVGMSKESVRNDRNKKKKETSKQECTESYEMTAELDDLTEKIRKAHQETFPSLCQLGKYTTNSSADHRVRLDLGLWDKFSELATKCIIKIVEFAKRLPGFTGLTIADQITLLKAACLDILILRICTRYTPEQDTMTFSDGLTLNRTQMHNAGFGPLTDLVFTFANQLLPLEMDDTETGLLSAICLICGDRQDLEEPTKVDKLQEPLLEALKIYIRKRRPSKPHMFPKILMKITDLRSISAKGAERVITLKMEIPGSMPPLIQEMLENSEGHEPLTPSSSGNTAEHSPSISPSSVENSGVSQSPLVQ

Assay [15] deals with Retinoic acid receptor alpha (Homo sapiens) (UniProt P10276). Briefly: ATG_RARa_TRANS: Attagene TRANS-FACTORIAL HepG2 Assay for human Retinoic Acid Receptor alpha (RARa) (AID 2283005).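 On AC50: potency for increased reporter signal meaning RARa activation over DMSO.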 In outline:
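HepG2 transiently transfected with multiplex GAL4-UAS reporter units including a human RARa–GAL4 chimera; 24 h compound exposure. Reporter mRNA quantified by RT-PCR, 6-FAM labeling and capillary electrophoresis; gain of signal versus DMSO.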

Assay [16] concerns the target Peroxisome proliferator-activated receptor gamma (Homo sapiens) (UniProt P37231). Description: ATG_PPARg_TRANS: Attagene TRANS-FACTORIAL HepG2 Assay for human Peroxisome Proliferator-activated Receptor-gamma (PPARg) (AID 2283007). The essentials:
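Read-out: reporter mRNA induction, detected by fluorescence after RT-PCR and capillary electrophoresis. Transiently transfected human HepG2 liver cells carrying a chimeric NR-Gal4 construct were dosed for 24 h; activity was fitted upward relative to DMSO.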

Assay [17] addresses Retinoic acid receptor RXR-alpha (Homo sapiens) (UniProt P19793). Description: ATG_RXRa_TRANS: Attagene TRANS-FACTORIAL HepG2 Assay for human Retinoid X Receptor alpha (RXRa) (AID 2283012). The essentials:
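HepG2 cells transiently transfected with multiplexed GAL4-UAS reporter units and chimeric NR-GAL4 fusions, dosed 24 h. Reporter mRNA measured by RT-PCR, FAM labelling, HpaI digestion and capillary electrophoresis; gain-of-signal fitted relative to DMSO baseline.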

For assay [18], the target named is human Retinoid X Receptor beta (RXRb), RXRB (gene 6257) (UniProt P28702). Briefly: ATG_RXRb_TRANS: Attagene TRANS-FACTORIAL HepG2 Assay for human Retinoid X Receptor beta (RXRb) (AID 2283013). In outline: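 HepG2 cells transiently transfected with multiplexed reporter units driven by GAL4-UAS and exogenous chimeric NR-Gal4 proteins; treated 24 h. Reporter mRNA measured by RT-PCR, 6-FAM labelling and capillary electrophoresis; gain-of-signal fitted versus DMSO baseline.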
Chain of human Retinoid X Receptor beta (RXRb), RXRB (gene 6257) (P28702 whole entry, looked up, the tested form may be a part): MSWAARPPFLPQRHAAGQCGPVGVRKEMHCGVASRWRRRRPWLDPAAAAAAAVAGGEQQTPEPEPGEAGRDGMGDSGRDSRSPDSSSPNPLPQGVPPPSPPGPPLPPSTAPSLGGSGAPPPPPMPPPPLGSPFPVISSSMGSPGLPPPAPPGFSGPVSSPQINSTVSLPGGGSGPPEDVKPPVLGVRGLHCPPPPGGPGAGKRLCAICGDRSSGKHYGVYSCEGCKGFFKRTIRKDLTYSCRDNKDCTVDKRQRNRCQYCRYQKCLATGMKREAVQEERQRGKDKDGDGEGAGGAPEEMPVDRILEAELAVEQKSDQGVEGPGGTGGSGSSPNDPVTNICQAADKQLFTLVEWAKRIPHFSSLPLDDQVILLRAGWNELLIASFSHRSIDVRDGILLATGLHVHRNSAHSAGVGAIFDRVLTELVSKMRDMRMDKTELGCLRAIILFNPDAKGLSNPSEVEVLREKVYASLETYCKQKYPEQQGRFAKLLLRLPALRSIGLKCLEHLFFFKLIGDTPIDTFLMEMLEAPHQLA

Read-out in assay [19]: Monocyte Chemoattractant Protein-1 (MCP1), CCL2 (gene 6347)
Description: BSK_3C_MCP1: BioMAP Diversity Plus: 3C Assay for Monocyte Chemoattractant Protein-1 (MCP1) Biomarker Activity (AID 2283017; active means hit-call score of the fitted dose curve at least 0.9, where 1 is the maximum; inactive means score below 0.9). As to conditions: primary human endothelial cells (HUVEC); actives raise or lower the signal. In outline:
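MCP-1 was measured by ELISA 24 h after dosing in primary HUVEC 3C cultures and fitted in both directions relative to DMSO; cytotoxicity was checked by SRB total-protein staining in parallel wells.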

Several values for one entry are separate records, joined by “and”; a condition that tells them apart may be missing. Equal entries are not always repeated. Inconclusive results are not listed. Activity calls are given as the source filed them. How the source made its calls, unless noted: active means hit-call score of the fitted dose curve at least 0.9, where 1 is the maximum; inconclusive means response in the unintended direction; inactive means score below 0.9.

Chain of Peroxisome proliferator-activated receptor gamma (Homo sapiens) (P37231 whole entry, looked up, the tested form may be a part): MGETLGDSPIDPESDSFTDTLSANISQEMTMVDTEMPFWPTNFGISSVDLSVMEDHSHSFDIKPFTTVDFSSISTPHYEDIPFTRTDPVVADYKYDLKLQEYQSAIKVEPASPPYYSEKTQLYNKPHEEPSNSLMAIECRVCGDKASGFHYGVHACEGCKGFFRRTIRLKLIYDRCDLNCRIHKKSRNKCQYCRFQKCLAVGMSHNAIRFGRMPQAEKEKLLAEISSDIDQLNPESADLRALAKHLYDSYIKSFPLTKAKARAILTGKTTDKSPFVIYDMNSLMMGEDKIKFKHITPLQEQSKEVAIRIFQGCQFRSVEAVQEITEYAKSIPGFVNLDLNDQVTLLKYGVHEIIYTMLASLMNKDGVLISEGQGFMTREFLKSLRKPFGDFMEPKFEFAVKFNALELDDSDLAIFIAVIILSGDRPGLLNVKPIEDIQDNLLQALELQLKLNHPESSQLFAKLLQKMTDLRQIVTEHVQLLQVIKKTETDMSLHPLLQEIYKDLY
Chain of human Thyroid Receptor alpha (THRa1), THRA (gene 7067) (P10827 whole entry, looked up, the tested form may be a part): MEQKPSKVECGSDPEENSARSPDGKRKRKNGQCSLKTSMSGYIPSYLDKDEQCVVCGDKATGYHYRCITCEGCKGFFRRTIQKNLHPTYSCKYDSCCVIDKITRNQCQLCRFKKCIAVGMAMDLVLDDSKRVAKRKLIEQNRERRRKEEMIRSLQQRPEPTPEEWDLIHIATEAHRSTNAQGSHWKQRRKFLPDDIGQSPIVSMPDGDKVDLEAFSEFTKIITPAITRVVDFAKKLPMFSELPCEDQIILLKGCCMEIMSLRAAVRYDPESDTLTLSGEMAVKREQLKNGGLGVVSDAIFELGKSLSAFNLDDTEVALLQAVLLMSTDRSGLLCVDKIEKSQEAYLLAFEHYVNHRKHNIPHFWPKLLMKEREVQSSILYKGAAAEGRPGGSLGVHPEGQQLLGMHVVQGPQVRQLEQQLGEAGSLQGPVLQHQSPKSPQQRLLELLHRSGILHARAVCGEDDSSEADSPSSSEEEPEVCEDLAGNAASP
Chain of E-selectin (Homo sapiens) (P16581 whole entry, looked up): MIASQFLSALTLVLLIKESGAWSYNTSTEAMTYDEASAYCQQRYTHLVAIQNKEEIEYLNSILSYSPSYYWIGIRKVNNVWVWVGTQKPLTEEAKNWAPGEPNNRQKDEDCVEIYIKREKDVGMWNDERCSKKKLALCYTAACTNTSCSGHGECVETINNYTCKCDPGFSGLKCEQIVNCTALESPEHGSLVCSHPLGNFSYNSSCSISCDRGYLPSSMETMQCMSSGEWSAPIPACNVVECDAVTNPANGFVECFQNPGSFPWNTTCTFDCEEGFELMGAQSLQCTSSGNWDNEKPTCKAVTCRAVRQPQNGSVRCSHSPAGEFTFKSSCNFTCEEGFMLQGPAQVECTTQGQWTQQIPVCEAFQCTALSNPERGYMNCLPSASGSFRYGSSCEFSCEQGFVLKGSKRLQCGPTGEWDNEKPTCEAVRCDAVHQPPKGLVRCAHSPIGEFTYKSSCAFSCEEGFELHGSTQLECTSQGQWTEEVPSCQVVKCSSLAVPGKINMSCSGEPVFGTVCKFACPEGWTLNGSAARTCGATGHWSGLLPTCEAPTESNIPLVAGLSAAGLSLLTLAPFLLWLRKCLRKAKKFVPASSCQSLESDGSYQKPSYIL
Chain of Retinoic acid receptor RXR-alpha (Homo sapiens) (P19793 whole entry, looked up, the tested form may be a part): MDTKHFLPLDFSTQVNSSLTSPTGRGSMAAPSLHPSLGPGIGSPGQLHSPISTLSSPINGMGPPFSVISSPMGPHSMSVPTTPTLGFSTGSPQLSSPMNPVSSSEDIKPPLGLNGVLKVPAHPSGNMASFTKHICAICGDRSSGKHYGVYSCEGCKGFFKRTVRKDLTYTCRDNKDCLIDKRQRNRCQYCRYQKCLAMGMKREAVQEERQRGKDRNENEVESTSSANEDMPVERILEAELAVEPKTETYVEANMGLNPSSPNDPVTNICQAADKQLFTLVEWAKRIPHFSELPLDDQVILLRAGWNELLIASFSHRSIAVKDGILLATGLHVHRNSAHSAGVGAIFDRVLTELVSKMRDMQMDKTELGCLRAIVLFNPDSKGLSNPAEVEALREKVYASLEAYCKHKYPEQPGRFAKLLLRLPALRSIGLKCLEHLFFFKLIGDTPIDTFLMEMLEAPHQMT
Chain of Nuclear receptor subfamily 1 group I member 2 (Homo sapiens) (O75469 whole entry, looked up, the tested form may be a part): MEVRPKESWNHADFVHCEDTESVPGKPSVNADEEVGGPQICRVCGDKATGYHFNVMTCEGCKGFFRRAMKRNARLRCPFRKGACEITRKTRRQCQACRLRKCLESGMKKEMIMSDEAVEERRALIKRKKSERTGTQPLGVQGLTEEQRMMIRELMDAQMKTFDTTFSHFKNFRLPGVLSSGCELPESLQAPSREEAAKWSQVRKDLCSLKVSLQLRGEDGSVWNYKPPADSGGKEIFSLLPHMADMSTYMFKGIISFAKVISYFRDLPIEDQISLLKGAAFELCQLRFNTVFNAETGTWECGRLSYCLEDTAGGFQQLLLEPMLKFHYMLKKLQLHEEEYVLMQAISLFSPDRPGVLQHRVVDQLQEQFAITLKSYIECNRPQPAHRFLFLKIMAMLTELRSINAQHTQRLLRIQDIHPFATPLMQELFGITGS

For `O=C(CCl)NCO`, the result in [1], in [2], in assay [3], in assay [4], in assay [5] and in assay [6] was inactive. In addition, the compound was called inactive in [7], in assay [8], in assay [9], in [10], in assay [11] and in assay [12]. Besides, the compound was called inactive in assay [13].

Turning to `C[CH2][Hg][S]c1ccccc1C(=O)O`, the call in assay [14], in assay [15], in [3], in [4], in [5] and in assay [6] was inactive. Moreover, the compound was classed as inactive in assay [17], in assay [7] and in assay [13]. Moreover, the AC50 in assay [16] is 3.71 µM (active); in assay [18] it was 1.72 µM (active).

Consider `O=C1c2ccccc2C(=O)C1C(=O)C(c1ccccc1)c1ccc(Cl)cc1` (stereo unspecified), for which the outcome in [14], in assay [4], in assay [5], in [17], in assay [18] and in [13] was inactive. The AC50 in [15] was 26.1 µM (active); in assay [16], 3.11 µM (active); in [3], 2.45 µM (active); in assay [7], 7.69 µM (active).

Take `O=C(O)COc1cc(Cl)c(Cl)cc1Cl`: the outcome in assay [1], in [2], in [3], in assay [18], in assay [7] and in assay [8] was inactive. In addition, the outcome in assay [9], in assay [10], in assay [11] and in assay [12] was inactive. In addition, in assay [16], the AC50 is 32.6 µM (active).

On to `O=S(=O)(C(Cl)(Cl)Cl)C(Cl)(Cl)Cl`, for which the AC50 in assay [1] is 2.9 µM (active); in [2], 0.2 µM (active); in [18], 20 µM (active); in assay [8] it was 1.86 µM (active); in [9], 3.32 µM (active); in [10] it was 1.16 µM (active). Further, the AC50 in assay [11] was 0.852 µM (active); in [12], 3.82 µM (active). Moreover, the call in assay [16] and in [17] was inactive.

In the case of `CC1(C)[C@H](C(=O)O[C@H](C#N)c2cccc(Oc3ccccc3)c2)[C@@H]1/C=C(\Cl)C(F)(F)F`, the outcome in [1], in [2], in [6], in [17], in [18] and in [7] was inactive. The result in [8], in assay [9], in assay [19], in [11], in assay [12] and in [13] was inactive. Moreover, the AC50 is 5.86 µM (active) and 4.64 µM (active) in assay [16]; 152 nM (active) and 288 nM (active) in assay [3]; 1.11 µM (active) and 4.07 µM (active) in [10].

As to `O=C(Cc1ccccc1)OCCc1ccccc1`, the result in [1], in [2], in [16], in assay [4], in assay [6] and in assay [18] was inactive. Also, the outcome in assay [8], in assay [9], in assay [19], in assay [10], in [11] and in [12] was inactive.

As to `Cc1ccc(OP(=O)(Oc2ccc(C)cc2C)Oc2ccc(C)cc2C)c(C)c1`, the result in assay [1], in assay [17], in assay [8], in [12] and in assay [13] was inactive. Further, the AC50 in assay [2] is 6.87 µM (active); in assay [16] it was 1.3 µM (active); in [3] it was 0.0821 µM (active); in assay [9] it was 4.77 µM (active); in [19], 20 µM (active); in [10], 4.53 µM (active). The AC50 in assay [11] was 20 µM (active).

Regarding `CN(C1CCCCC1)C1CCCCC1`, the compound was called inactive in [14], in assay [15], in [16], in assay [3], in [4] and in [7]. In [13], the compound was called inactive.
